SMN2 splice up – increases expression of the SMN2 splice variant. HEK293 SMN2-luciferase splicing reporter, luminescence, 30-36 h. Potency, µM (series often up to 46.1 µM), usual class: activators. AID 1458. actives 2.8% (n = 210,000); also: nearly all actives have a fitted effect of over 55% in size
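HEK293 cells carry an SMN2 […]–luciferase reporter in which exon 7 inclusion puts luciferase in frame. Cells were plated 10-12 h before compound addition, then incubated 30-36 h at 37C. ONE-Glo luminescence was read; sodium butyrate at 4.5 mM final served as control.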
FLuc counter – inhibits or activates purified firefly luciferase, miR-21 counter-screen; P08659; purified FLuc, Km substrates, luminescence inhibition; Potency, µM (highest dose often 57.5 µM), most hits filed as inhibitors; actives 6.9% (n = 360,000); AID 588342; also: nearly all actives have a fitted effect of over 55% in size
Target sequence (P08659 whole entry, looked up): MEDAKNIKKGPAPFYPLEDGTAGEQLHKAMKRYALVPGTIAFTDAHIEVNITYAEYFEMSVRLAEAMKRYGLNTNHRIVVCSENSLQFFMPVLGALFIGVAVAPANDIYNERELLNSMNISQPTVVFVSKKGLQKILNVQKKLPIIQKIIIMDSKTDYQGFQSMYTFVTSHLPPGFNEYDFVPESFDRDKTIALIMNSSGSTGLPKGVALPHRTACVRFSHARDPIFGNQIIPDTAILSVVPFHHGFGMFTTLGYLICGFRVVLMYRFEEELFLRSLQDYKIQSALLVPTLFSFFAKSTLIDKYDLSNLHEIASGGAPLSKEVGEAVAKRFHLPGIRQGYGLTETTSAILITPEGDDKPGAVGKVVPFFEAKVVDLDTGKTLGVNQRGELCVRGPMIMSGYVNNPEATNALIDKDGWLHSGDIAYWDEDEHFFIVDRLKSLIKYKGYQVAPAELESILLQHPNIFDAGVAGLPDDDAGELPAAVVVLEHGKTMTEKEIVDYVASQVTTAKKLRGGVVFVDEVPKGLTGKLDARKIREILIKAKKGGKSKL
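Purified P. pyralis luciferase, 10 nM final, with Km-level 10 uM D-luciferin and 10 uM ATP in 50 mM Tris acetate pH 7.5, 10 mM Mg acetate, 0.01% Tween-20, 0.05% BSA; 6-point qHTS titration about 60 µM downward; luminescence read.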
NPC1 promoter act – activates the NPC1 promoter | Huh7 NPC1 promoter luciferase reporter, 24 h | actives 2.4% (n = 320,000) | Potency, µM (doses to about 9.22 µM), usual class: activators; also: nearly all actives have a fitted effect of over 60% in size
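Compounds in DMSO were transferred onto Huh7 NPC1-luciferase reporter cells pre-incubated 2 h; after 24 h at 37 °C, Amplite reagent was dispensed and luminescence recorded 10 min later.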
Luc counter – Kinase-Glo luciferase inhibition (counter-screen); Q27757; Kinase-Glo luciferase, ATP luminescence, 8 min; Potency, µM (series often up to 38.3 µM), most hits filed as inhibitors; actives 0.28% (n = 200,000); AID 1379; also: nearly all actives have a fitted effect of over 60% in size
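Compound is pinned into ATP-containing buffer (10 uM ATP, imidazole pH 7.2, 7 mM MgCl2). Kinase-Glo luciferase reagent is then added. Light output is recorded following an 8-min room-temperature incubation.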
ELG1 genotox – genotoxicity induction in ELG1-luciferase HEK293T cells; actives 1.3% (n = 330,000); AID 504466; HEK293T ELG1-luciferase reporter, luminescence, 16 h; Potency, µM (highest dose often 46 µM), actives largely listed as activators; also: nearly all actives have a fitted effect of over 60% in size
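HEK293T cells expressing luciferase-tagged ELG1 were exposed to compound or DMSO vehicle for 16 hr at 37 °C and 5% CO2. Luciferase activity was then measured with ONE-Glo after 30 min at room temperature.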
Rab9 prom act – activates the Rab9 promoter. actives 2.8% (n = 320,000). Huh7 Rab9 promoter-luciferase reporter, luminescence, 24 h. Potency, µM (titrated, usually from 9.22 µM), actives largely listed as activators. AID 485297; also: nearly all actives have a fitted effect of over 60% in size
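Huh7 cells stably carrying a Rab9 promoter-luciferase reporter, 1500 cells per well in OP-MEM I with 10% FBS, treated with compound 24 hours at 37C. Luciferase activity read by luminescence after 10 minutes with Amplite reagent.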
Large screens that a line does not name were inactive. Most compounds without a hit are left out; they make up all but 7.5% or so of the library. Calls follow the shape of the dose curve; as a rule, active = well fitted curve in the direction sought with a large enough effect; inconclusive = small, poorly fitted or top-dose-only effect, or another doubt; inactive = no such curve, though single readings can be large; an effect the other way counts as inactive or inconclusive.

c1ccc(CSc2ccc(-c3ccccn3)nn2)cc1	SMN2 splice up 0.79µM, FLuc counter 4.8µM, NPC1 promoter act 0.79µM, ELG1 genotox 2.3µM, Rab9 prom act 2.2µM
CCOc1ccc(S(=O)(=O)n2nnc3ccccc32)cc1C	none
Cc1ccc(C)c(NC(=O)c2cc(-c3cc(C)c(C)cc3O)n[nH]2)c1	FLuc counter inconclusive, NPC1 promoter act inconclusive, ELG1 genotox inconclusive, Rab9 prom act 3.55µM (no result: SMN2 splice up, Luc counter)
COC(=O)[C@@]1(Cc2ccccc2)[C@H]2c3cc(C(=O)N4CCCC4)n(Cc4nc5ccccc5[nH]4)c3C[C@H]2CN1C(=O)c1ccccc1	none (no result: FLuc counter, NPC1 promoter act, ELG1 genotox, Rab9 prom act)
Cc1ccc(SCC(=O)Nc2cccc(-c3nnc(-c4ccco4)o3)c2)cc1	SMN2 splice up 22µM, NPC1 promoter act 3.2µM, Rab9 prom act 3.2µM
CC(Cc1cccs1)NC(=S)Nc1ccccc1 (centres undefined)	none
CCOC(=O)C1(Cc2cccc(OC)c2)CCN(C2CCOCC2)CC1	FLuc counter 3µM, NPC1 promoter act inconclusive, ELG1 genotox inconclusive, Rab9 prom act inconclusive (no result: SMN2 splice up)
Cc1ccc(N2NC(=O)/C(=C/c3ccc(-c4ccc(Cl)c(C(=O)O)c4)o3)C2=O)cc1C	FLuc counter 17µM (no result: SMN2 splice up, Luc counter)
O=c1nc(N/N=C/c2c[nH]c3ccccc23)cn[nH]1	FLuc counter 12µM, NPC1 promoter act 2.5µM, ELG1 genotox 10µM, Rab9 prom act 2µM (no result: SMN2 splice up, Luc counter)
COc1ccc(CC(=O)Nc2ccc(N3CCOCC3)cc2)cc1OC	none (no result: SMN2 splice up, Luc counter)
CC(C)(C)NC(=O)/C=C/c1ccc(C(F)(F)F)cc1	FLuc counter 27µM
Cc1ccc(C(=O)CSc2ccc(-c3ccccc3)nn2)cc1	FLuc counter inconclusive
CCNC(=O)NC(=O)COC(=O)c1ccccc1SCC(=O)NC(=O)NCC	SMN2 splice up 8.9µM, FLuc counter 5.4µM, NPC1 promoter act 1.6µM, ELG1 genotox inconclusive, Rab9 prom act 2.8µM
Cc1cc(OCC(=O)Nc2ccc3oc(=O)ccc3c2)ccc1Cl	ELG1 genotox inconclusive (no result: SMN2 splice up, Luc counter)
COc1ccc(C(=O)N2CCC[C@@]3(CCN(c4ncccn4)C3)C2)cc1	none (no result: FLuc counter, NPC1 promoter act, ELG1 genotox, Rab9 prom act)
CCN(CC)c1ccc(C2Nc3cccc4cccc(c34)N2)c(O)c1	FLuc counter 17µM, NPC1 promoter act inconclusive, Rab9 prom act inconclusive
Cc1cc(C)n2nc(CNC(=O)c3c(F)cccc3F)nc2n1	none (no result: NPC1 promoter act, Luc counter, ELG1 genotox, Rab9 prom act)
Cc1ccc(C(=O)Nc2nc(=O)n(C(=O)CC(C)C)s2)cc1	FLuc counter inconclusive
CCN(CC)c1ccc2cc(-c3nc4ccccc4[nH]3)c(=O)oc2c1	FLuc counter 0.0757µM, NPC1 promoter act 0.282µM, Luc counter inconclusive, ELG1 genotox 0.146µM, Rab9 prom act 0.1µM
CCN(CC(=O)NCc1ccc(Cl)cc1)C(=O)/C=C/c1ccccc1	none (no result: SMN2 splice up, Luc counter)
COc1ccc(-c2cc(-c3nnc(-c4ccncc4)o3)c3ccccc3n2)cc1	FLuc counter 2.69µM
CCCCOc1ccc(C(=O)NCCc2ccccc2)cc1	FLuc counter 6µM, NPC1 promoter act 0.32µM, ELG1 genotox inconclusive, Rab9 prom act 1.1µM (no result: SMN2 splice up, Luc counter)
COc1ccc(C(=O)CCNc2cccc(Cl)c2)cc1	SMN2 splice up inconclusive, FLuc counter inconclusive, NPC1 promoter act inconclusive, ELG1 genotox inconclusive, Rab9 prom act 3.55µM
COc1ccc(/C=C/C(=O)NC(=S)NNC(=O)Cc2cccs2)cc1	SMN2 splice up 12.6µM, ELG1 genotox inconclusive
CC(C)(C)C(=O)Nc1ccc(C(=O)NCc2cccnc2)cc1	FLuc counter inconclusive (no result: NPC1 promoter act, ELG1 genotox, Rab9 prom act)
Cc1ccc(NC(=O)CC2Nc3ccccc3NC2=O)cc1C (centres undefined)	none (no result: NPC1 promoter act, Luc counter, ELG1 genotox, Rab9 prom act)
COc1ccc(N(CC(=O)NCc2ccco2)C(=O)CCC(=O)Nc2nccs2)c(OC)c1	FLuc counter inconclusive (no result: SMN2 splice up, Luc counter)
CCC(=O)NC(=S)Nc1ccc(NC(=S)NC(=O)c2ccc(C)cc2)cc1	ELG1 genotox inconclusive
COc1ccccc1N1C(=O)CC(Sc2ccccc2N)C1=O (centres undefined)	none (no result: SMN2 splice up, Luc counter)
CCOC(=O)c1ccc(S(=O)(=O)Nc2cc(S(=O)(=O)Nc3ccc(OC)cc3)ccc2O)cc1	none (no result: SMN2 splice up, FLuc counter, NPC1 promoter act, Luc counter, Rab9 prom act)
CC(=O)CCc1ccc(OCC(=O)Nc2cccc(S(=O)(=O)N(C)c3ccccc3)c2)cc1	FLuc counter 11µM (no result: SMN2 splice up, Luc counter)
Cc1ccc(Nc2ccc(C(=O)NC3CCCCC3)cn2)cc1	FLuc counter inconclusive (no result: SMN2 splice up, Luc counter)
Cc1ccc(-c2nn(CC(=O)NCc3ccccc3)c3c2cnc2ccc(F)cc23)cc1C	none (no result: SMN2 splice up, NPC1 promoter act, Luc counter, ELG1 genotox, Rab9 prom act)
c1ccc(-c2cn3c(n2)CCC3)cc1	none
COc1ccc(CN(C)S(=O)(=O)c2nnc(NC(=O)c3cccc(F)c3)s2)cc1	none (no result: SMN2 splice up, Luc counter)
COc1ccc(C(=O)n2nc(C)cc2Nc2ccccc2)cc1	FLuc counter 11µM, ELG1 genotox 23µM
CC(=O)c1cccc(NC(=O)c2cc(-c3ccco3)on2)c1	FLuc counter 2.39µM, ELG1 genotox inconclusive (no result: SMN2 splice up, Luc counter)

Screening data: PubChem BioAssay, National Center for Advancing Translational Sciences (NCATS)
